# Most compounds without a hit are left out; they make up all but 10% or so of the library.
# GLS inh = qHTS for Inhibitors of Glutaminase (GLS). Glutaminase kidney isoform, mitochondrial (Homo sapiens), O94925. GLS enzymatic activity, qHTS titration. Potency, µM (top dose mostly 45.5 µM), without a hit: top-dose activity change, negative = inhibition, most hits filed as inhibitors. 410,000 tested, 0.21% active; note: % is set by controls: 0 for no effect and ±100 for the full control effect
# Target sequence (O94925 whole entry, looked up, canonical isoform): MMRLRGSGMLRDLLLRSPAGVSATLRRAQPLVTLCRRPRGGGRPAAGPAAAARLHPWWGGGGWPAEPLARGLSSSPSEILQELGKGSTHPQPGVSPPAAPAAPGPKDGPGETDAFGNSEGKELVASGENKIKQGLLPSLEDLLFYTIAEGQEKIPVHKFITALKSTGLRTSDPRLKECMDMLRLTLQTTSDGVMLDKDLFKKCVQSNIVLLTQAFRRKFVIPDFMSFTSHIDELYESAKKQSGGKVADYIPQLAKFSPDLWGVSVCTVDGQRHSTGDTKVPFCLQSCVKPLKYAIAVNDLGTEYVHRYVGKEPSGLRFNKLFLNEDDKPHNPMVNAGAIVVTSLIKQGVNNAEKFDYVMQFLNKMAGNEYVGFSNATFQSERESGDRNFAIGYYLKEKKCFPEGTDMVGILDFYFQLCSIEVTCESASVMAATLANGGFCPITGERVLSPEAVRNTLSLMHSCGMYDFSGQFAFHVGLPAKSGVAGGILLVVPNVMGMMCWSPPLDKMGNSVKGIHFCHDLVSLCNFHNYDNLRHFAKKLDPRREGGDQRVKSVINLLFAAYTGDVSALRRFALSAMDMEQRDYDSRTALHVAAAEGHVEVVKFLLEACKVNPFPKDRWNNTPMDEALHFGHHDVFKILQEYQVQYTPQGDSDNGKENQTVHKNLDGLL
#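 hKGA in 45 mM KH2PO4 pH 8.2, 0.02% Tween-20 with pin-transferred compounds; 1 mM L-glutamine (stock) plus glutamate oxidase/HRP/Amplex Red coupling added. Fluorescence read initially and after 30 min at RT.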
# G9a block = qHTS Assay for Inhibitors of Histone Lysine Methyltransferase G9a; Potency, µM (highest dose often 102 µM), inactives show at the top dose activity, negative = inhibition, hits mostly inhibitors; 350,000 tested, 8.8% active; Histone-lysine N-methyltransferase EHMT2 (Homo sapiens), Q96KQ7; G9a H3K9 monomethylation, AlphaScreen, 2 h; AID 504332, 2011; note: % is set by controls: 0 for no effect and ±100 for the full control effect; nearly all actives have a fitted effect of over 75% in size
#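 G9a (20 nM) preincubated 15 min RT with compounds, then 500 nM biotinylated H3K9 peptide and 20 uM SAM added; 2 h RT reaction. Monomethyl-H3K9 product detected by AlphaScreen with anti-H3K9me1 antibody, streptavidin donor and anti-rabbit IgG acceptor beads.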
# JMJD2A Tudor inh = qHTS Assay for Inhibitors of JMJD2A-Tudor Domain; Lysine-specific demethylase 4A (Homo sapiens), O75164; AlphaScreen JMJD2A-Tudor / H3K4me3 peptide binding; Potency, µM (doses to about 114 µM), for inactives: at the top dose activity change, negative = inhibition, hits mostly inhibitors; 390,000 tested, 4.4% active; note: % is set by controls: 0 for no effect and ±100 for the full control effect; nearly all actives have a fitted effect of over 50% in size
# L3MBTL1 inh = qHTS Assay for the Inhibitors of L3MBTL1 | Lethal(3)malignant brain tumor-like protein 1 (Homo sapiens), Q9Y468 | AlphaScreen L3MBTL1–H3K9me1 peptide binding | Potency, µM (series often up to 57.1 µM), for inactives: at the highest dose activity, negative = inhibition, hits mostly inhibitors | 230,000 tested, 0.66% active; note: % is set by controls: 0 for no effect and ±100 for the full control effect; nearly all actives have a fitted effect of over 60% in size
#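 L3MBTL1 50 nM + b-AHA-H3(1-15)K9me1 75 nM, 30 min RT; compound added, 30 min RT; streptavidin donor/Ni-chelate acceptor beads 10 ug/mL each final, 30 min RT dark; AlphaScreen read.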
# HP1b chromo inh = HTS for Inhibitors of HP1-beta Chromodomain Interactions with Methylated Histone Tails | 390,000 tested, 0.56% active | Chromobox protein homolog 1 (Homo sapiens), P83916 | AlphaScreen HP1-beta / biotin-H3K9me3 peptide binding | AID 540317, 2011 | Potency, µM (doses to about 114 µM), for the others: at the highest dose activity change, negative = inhibition, hits mostly inhibitors; note: nearly all actives have a fitted effect of over 70% in size
#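 HP1-beta protein (50 nM final) preincubated 30 min at room temperature with biotinylated H3(1-18)K9me3 peptide (50 nM) in PBS pH 7.4, 0.01% Tween-20, then compound added for 30 min. AlphaScreen streptavidin donor/nickel chelate acceptor beads (10 ug/mL final), 30 min dark, luminescence read.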
# BAZ2B inh = qHTS Assay for Inhibitors of BAZ2B; AlphaScreen BAZ2B-H3K14Ac peptide displacement; 360,000 tested, 4.4% active; Bromodomain adjacent to zinc finger domain protein 2B (Homo sapiens), Q9UIF8; Potency, µM (titrated, usually from 114 µM), for inactives: at the top dose activity change, negative = inhibition, actives largely listed as inhibitors; note: % is set by controls: 0 for no effect and ±100 for the full control effect; nearly all actives have a fitted effect of over 60% in size
#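 Multi-concentration screen (max 110 uM) measuring displacement of acetylated histone H3 peptide from BAZ2B by AlphaScreen, using 50 nM protein, 50 nM peptide and 10 ug/mL streptavidin donor plus Ni-chelate acceptor beads.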
# An asterisk follows results filed as active; u = inconclusive; x = not tested or not shown; [ ] = remark or other dose. Calls come from the whole dose curve; as a rule, active = well fitted curve in the direction sought with a large enough effect; inconclusive = small, poorly fitted or top-dose-only effect, or another doubt; inactive = no such curve, though single readings can be large; an effect the other way counts as inactive or inconclusive. Potency is the fitted concentration of half-maximal effect.
SMILES,GLS inh,G9a block,JMJD2A Tudor inh,L3MBTL1 inh,HP1b chromo inh,BAZ2B inh
COc1ccccc1NC(=O)CSc1cn(CC(=O)N2CCCC2)c2ccccc12,13.8%,-29.5%[59 µM],-26.7%,x,38.3%,u
CN1CCN(c2ccc(NC(=O)c3ccc(Oc4ccccc4)cc3)cc2)CC1,-7.1%,50.1µM*,u,x,-38.4%,u
CC(C)CC(C(=O)O)N1C(=O)C2C3c4ccccc4C(c4ccccc43)[C@@H]2C1=O (stereo partly specified),8.3%,6.0%,-12.8%,x,28.6%,-15.5%
COc1ccc(-n2c(SCC(=O)Nc3cccc(C)c3C)nc3c([nH]c4ccccc43)c2=O)cc1,-8.7%,8.8%[59 µM],-7.1%,x,10.7%[57 µM],-4.5%
CCOC(=O)COc1cc2c(C(=O)OCC)c(C)oc2cc1Br,6.4%,11.6%,25.2%,1.5%,45.7%,19.5%
Cc1ccc(/C=N/Nc2cccc3cccnc23)c(O)c1,29.2%,17.8µM*,u,-4.7%,18.9%,-0.3%
Cc1ccc(-c2cc(-c3ccccc3)c(C#N)c(N)n2)o1,42.4%,2.82µM*,u,17.3%,u,u
COC(=O)/C=C1/S/C(=N/NC(=O)c2ccc(OC)cc2)NC1=O,18.6%,39.1%,-25.6%,x,27.6%,-8.2%[57.1 µM]
CCn1c2ccccc2c2cc(CN3CCN(Cc4ccccc4F)CC3)ccc21,7.4%,2µM*,3.98µM*,x,u,15.8µM*
COc1ccc(NC(=O)c2noc3c2CCCC3)cc1Cl,-8.8%,-13.0%[59 µM],-2.3%,x,32.1%,11.1%[57.1 µM]
CCC(=O)N1CCc2cc(S(=O)(=O)NCCC(=O)NCc3ccc(C)cc3)ccc21,2.2%,8.1%[59 µM],-10.7%,x,21.4%,x
Cc1[nH]c2ccc(-c3nnc(SCC(=O)c4ccc(F)cc4)o3)cc2c1C,21.1%,u,-10.1%,-1.9%,12.0%,5.2%
CCN(CC)C(=S)S,2.3%,u,x,x,x,x
CCCCN=Cc1c(C)[nH]n(-c2ccccc2)c1=S,9.7%,4.47µM*,u,-19.4%,u,u
CC(=O)[C@]1(O)Cc2c(O)c3c(c(O)c2[C@@H](O[C@H]2C[C@H](N)[C@H](O)[C@H](C)O2)C1)C(=O)c1ccccc1C3=O,21.4%,13.4µM*,u,x,-37.9%,x
COc1ccccc1NC(=O)Cn1c(=O)n(Cc2ccco2)c(=O)c2oc3ccccc3c21,11.2%,-20.9%[59 µM],-10.3%,x,21.8%,-11.6%
Cc1cc(Cl)cc(C)c1OCCNCc1ccccc1,-6.0%,7.94µM*,0.794µM*,11.2%,u,70.8µM*
C/C(=N\NC(=O)c1cccs1)c1cccnc1,u,-8.0%,17.8µM*,x,-10.2%,x
COc1cccc(CN2CCN(S(=O)(=O)c3ccccc3)CC2)c1OC,7.5%,x,28.2µM*,x,u,x
COc1ccc(N2CCN(C(=O)c3oc4ccccc4c3NC(=O)Cc3ccc(OC)c(OC)c3)CC2)cc1,23.2%,28.2µM*,u,x,4.4%,u
O=C(O)c1c(C(=O)O)c(-c2ccc(Cl)c(Cl)c2)n2c1CSC2,33.5%,44.7µM*,-22.4%,x,2.4%,-36.6%
C=C1CC2C(=O)N(Cc3cc(OC)ccc3OC)C(C(=O)OCC)C1N2C (stereo unspecified),x,x,-6.9%,x,18.2%,x
O=C(Cc1cccc2ccccc12)NC(=S)Nc1cccc(C(=O)O)c1,6.8%,15.8µM*,-23.4%,7.8%,-15.7%,u
O=C(CSc1nnc(SCc2ccccc2)s1)N/N=C/C=C\c1ccco1,-0.7%,10µM*,12.6µM*,12.6µM*,u,14.1µM*
Cc1cccc(-c2noc(CN(C(=O)c3ccccc3Cl)C(C)C)n2)c1,-5.9%,4.1%[59 µM],11.5%,x,81.0%,10.4%
SMILES,GLS inh,G9a block,JMJD2A Tudor inh,L3MBTL1 inh,HP1b chromo inh,BAZ2B inh
CCc1ccc(N2C(=O)CS(=O)(=O)C23C(=O)N(Cc2ccccc2)c2ccccc23)cc1 (stereo unspecified),-6.9%,u,-28.8%,x,-14.8%,-2.0%[57.1 µM]
CC1CCCCC1NC(=O)COC(=O)c1c2c(nc3ccccc13)/C(=C/c1ccco1)CC2 (stereo unspecified),-23.0%,u,44.7µM*,u,-35.3%,44.7µM*
CCCc1c(O)nc(SCCN(CC)CC)n(C(=O)c2ccccc2)c1=O,9.7%,79.4µM*,-29.7%,1.8%,19.7%,-32.5%
O=C(CNS(=O)(=O)c1ccc([N+](=O)[O-])cc1)N/N=C/c1ccc(O)cc1O,12.6µM*,17.1%,-20.6%,x,18.4%,3.6%
Nn1c(SCc2cn3cc(Cl)ccc3n2)nnc1-c1ccncc1,-14.3%,44.7µM*,-12.8%,2.7%,1.0%,-22.4%
Cc1cccc(C(=O)NCCc2nc3ccccc3n2CCC(C)C)c1,0.7%,-3.8%[59 µM],-10.7%,x,54.4%,-2.4%
COc1ccc(N2CCN(S(=O)(=O)c3ccc(C4CCCCC4)cc3)CC2)cc1,2.8%,-36.1%[59 µM],-6.0%,x,25.9%,-6.8%
COc1cc(/C=C/C(=O)OC(C)C(=O)c2ccccc2)cc(OC)c1OC (stereo unspecified),0.5%,u,-7.5%,-5.8%,33.2%,-15.8%
COc1ccc(C(=O)NCc2nc(-c3cccc(C)c3)no2)cc1OC,-12.3%,-30.3%[59 µM],-6.6%,x,22.8%,-0.3%
Cc1ccc(NC(=O)C[n+]2cc(-c3ccc(C)cc3)n3c2CCC3)cc1,-24.8%,-48.8%,8.91µM*,6.6%,16.7%,3.8%
CCn1c(SCC(=O)N/N=C/c2ccc(C)o2)nnc1-c1ccc(C(C)(C)C)cc1,13.8%,u,u,-6.2%,9.2%,-35.7%
C=CCn1c(C)cc(-c2csc(NC(=O)C3=COCCO3)n2)c1C,-9.2%,44.7µM*,-22.8%,-6.2%,-8.5%,-33.7%
O=C(CCn1c(=O)oc2ccccc21)NCc1ccc2c(c1)OCO2,-3.3%,3.1%,8.3%,34.5%,30.4%,4.6%
O=C(NCc1ccc2c(c1)OCO2)C(C(=O)c1ccccc1)n1cc(Cl)ccc1=O (stereo unspecified),10.6%,50.1µM*,-6.9%,0.3%,34.0%,-5.3%
COC(=O)c1nn(-c2ccc(OC)cc2)c(=O)c2c(N)sc(C)c12,-16.3%,10µM*,u,-16.5%,u,u
C=CCOc1cccc(C2C(C(=O)c3ccc(C)o3)=C(O)C(=O)N2c2nccs2)c1 (stereo unspecified),9.4%,31.6µM*,u,-28.4%,10.0%,u

# Screens deposited in PubChem BioAssay by National Center for Advancing Translational Sciences (NCATS).
